# Data as given in PubChem BioAssay AID1159580 (chemical genetic matrix, 2015).
# Among all 5,500 compounds or so, about 2,000 (36%) were called active. Roughly 18% stayed inconclusive and do not appear here. The list shows a part of the results. Values without a mark were called inactive. No stated cut-off is given here; in the data, active means normalized growth mostly below about 0.91 (no sharp cut-off); inconclusive means no clear call, values can overlap the other calls; inactive means mostly above about 0.92.
# Assay: chemical genetic growth profiling, strain panel (AID 1159580);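 further: tested at 20 µM; growth read once vehicle control cultures reached saturation at 30 °C; 1 = growth at the plate median or of vehicle wells; lower values mean less growth of the strain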
# Details: S. cerevisiae deletion strains, growth OD
smiles,measurement,setting,value
Cc1onc2c(=O)n(-c3ccccc3)nc(-c3ccccc3)c12,normalized growth,"locus YAL013W, strain DEP1, hits give low values",0.98
same,normalized growth,"locus YBR229C, strain ROT2, hits give low values",0.983
same,normalized growth,"locus YCL061C, strain MRC1, hits give low values",0.98
same,normalized growth,"locus YDL101C, strain DUN1, hits give low values",0.954
same,normalized growth,"locus YDL134C, strain PPH21, hits give low values",0.981
same,normalized growth,"locus YDR150W, strain NUM1, hits give low values",0.934
same,normalized growth,"locus YEL061C, strain CIN8, hits give low values",0.968
same,normalized growth,"locus YGR078C, strain PAC10, hits give low values",0.947
same,normalized growth,"locus YHR030C, strain SLT2, hits give low values",0.517 (active)
same,normalized growth,"locus YHR087W, strain rtc3, hits give low values",0.978
same,normalized growth,"locus YJR043C, strain POL32, hits give low values",1.01
same,normalized growth,"locus YJR075W, strain HOC1, hits give low values",0.622 (active)
same,normalized growth,"locus YLR039C, strain RIC1, hits give low values",0.57 (active)
same,normalized growth,"locus YLR058C, strain SHM2 (second series), hits give low values",0.984
same,normalized growth,"locus YLR085C, strain ARP6, hits give low values",0.769 (active)
same,normalized growth,"locus YLR262C, strain YPT6, hits give low values",0.574 (active)
same,normalized growth,"locus YML094W, strain GIM5, hits give low values",0.978
same,normalized growth,"locus YMR219W, strain ESC1, hits give low values",0.955
same,normalized growth,"locus YMR263W, strain SAP30, hits give low values",0.974
same,normalized growth,"locus YMR307W, strain GAS1, hits give low values",0.568 (active)
same,normalized growth,"locus YNL153C, strain GIM3, hits give low values",1
same,normalized growth,"locus YNL298W, strain CLA4 (second series), hits give low values",0.911
same,normalized growth,"locus YNL322C, strain KRE1, hits give low values",0.929 (active)
same,normalized growth,"locus YNR030W, strain Alg12, hits give low values",0.945
same,normalized growth,"locus YPL055C, strain LGE1, hits give low values",1.02
same,normalized growth,"locus YPL241C, strain CIN2, hits give low values",0.959
same,normalized growth,"locus YPR135W, strain CTF4, hits give low values",0.68
